Records with an inconclusive call do not appear. Calls of active or inactive are those of the source. Calls come from the whole dose curve; as a rule, active = well fitted curve in the direction sought with a large enough effect; inconclusive = small, poorly fitted or top-dose-only effect, or another doubt; inactive = no such curve, though single readings can be large; an effect the other way counts as inactive or inconclusive.
Columns and labels:
[1] = qHTS of pediatric cancer cell lines to identify multiple opportunities for drug repurposing: Primary screen for SK-N-MC cells (AID 1347093); conditions: SK-N-MC viability, CellTiter-Glo luminescence, 48 h; series mostly up to 46 µM; note: potency is the fitted concentration of half-maximal effect;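 for activity change, negative = cytotoxic: plate controls were DMSO neutral control for no effect and bortezomib for full effect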
How it was run: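 Metabolically active cells were quantified by ATP-dependent luminescence (CellTiter-Glo, 15 min at room temperature) following 48 h treatment. Cells had been plated at 500-1,000 per well and settled for 5 h beforehand.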

[2] = qHTS of pediatric cancer cell lines to identify multiple opportunities for drug repurposing: Primary screen for BT-37 cells (AID 1347094); conditions: BT-37 viability, CellTiter-Glo luminescence, 48 h; series mostly up to 57.3 µM;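 note: plate controls were DMSO for no effect and bortezomib for full effect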
How it was run: (§1)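 Cells plated at 500-1,000/well in growth medium, compounds added after 5 h. MIPE tested at 11 points (from 0.78 nM), NPC at 8 points (from 0.59 nM). CellTiter-Glo luminescence after 48 h; concentration-response curves from primary screen.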

[3] = qHTS of pediatric cancer cell lines to identify multiple opportunities for drug repurposing: Primary screen for NB-EBc1 cells (AID 1347095); conditions: NB-EBc1 neuroblastoma viability, CellTiter-Glo luminescence, 48 h; series mostly up to 46 µM;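 note: plate controls were DMSO neutral control for no effect and bortezomib for full effect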
How it was run: as §1

[4] = qHTS of pediatric cancer cell lines to identify multiple opportunities for drug repurposing: Primary screen for U-2 OS cells (AID 1347096); conditions: U-2 OS viability, CellTiter-Glo luminescence, 48 h; series mostly up to 46 µM;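 note: plate controls were DMSO wells for no effect and bortezomib positive control wells for full effect; nearly all actives have a fitted effect of over 50% in size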
How it was run: (§2)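 Cells (500-1,000/well) rested 5 h, then received compounds for 48 h; metabolically active cells were measured by CellTiter-Glo luminescence. Final concentrations spanned up to 46 µM (MIPE, 11-point) or 0.59 nM-46 µM (NPC, 8-point) in primary screens, 11-point in follow-ups.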

[5] = qHTS of pediatric cancer cell lines to identify multiple opportunities for drug repurposing: Primary screen for SK-N-SH cells (AID 1347098); conditions: SK-N-SH viability, CellTiter-Glo luminescence, 48 h; series mostly up to 57 µM;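 note: DMSO served as neutral control and bortezomib at 2.3 µM as positive control; % is set by controls: 0 for no effect and ±100 for the full control effect; nearly all actives have a fitted effect of over 65% in size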
How it was run: as §2

[6] = qHTS of pediatric cancer cell lines to identify multiple opportunities for drug repurposing: Primary screen for NB1643 cells (AID 1347099); conditions: NB1643 neuroblastoma viability, CellTiter-Glo luminescence, 48 h; series mostly up to 46 µM;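 note: plate controls were DMSO neutral control for no effect and bortezomib positive control for full effect; nearly all actives have a fitted effect of over 50% in size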
How it was run: as §1

[7] = qHTS of pediatric cancer cell lines to identify multiple opportunities for drug repurposing: Primary screen for LAN-5 cells (AID 1347100); conditions: LAN-5 neuroblastoma viability, CellTiter-Glo luminescence, 48 h; series mostly up to 46 µM;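 note: plate controls were DMSO neutral control for no effect and bortezomib positive control for full effect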
How it was run: as §2

[8] = qHTS of pediatric cancer cell lines to identify multiple opportunities for drug repurposing: Primary screen for BT-12 cells (AID 1347101); conditions: BT-12 viability, CellTiter-Glo luminescence, 48 h; series mostly up to 57.3 µM;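 note: plate controls were DMSO for no effect and bortezomib positive control for full effect; nearly all actives have a fitted effect of over 25% in size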
How it was run: as §2

[9] = qHTS of pediatric cancer cell lines to identify multiple opportunities for drug repurposing: Primary screen for Rh18 cells (AID 1347102); conditions: Rh18 rhabdomyosarcoma viability, CellTiter-Glo luminescence, 48 h; series mostly up to 46 µM; note: % is set by controls: 0 for no effect and ±100 for the full control effect; nearly all actives have a fitted effect of over 65% in size
How it was run: as §2

[10] = qHTS of pediatric cancer cell lines to identify multiple opportunities for drug repurposing: Primary screen for Saos-2 cells (AID 1347097); conditions: Saos-2 viability, CellTiter-Glo ATP luminescence, 48 h; series mostly up to 46 µM; note: % is set by controls: 0 for no effect and ±100 for the full control effect; nearly all actives have a fitted effect of over 40% in size
How it was run: as §1

C[C@H](NC(CCc1ccccc1)C(=O)O)C(=O)N1CCC[C@H]1C(=O)O (some centres not stated)
inactive: Potency [1] | Potency [2] | Potency [3] | Potency [4] | Potency [5] | Potency [6] | Potency [7] | Potency [8] | Potency [9]

C[C@]12CC[C@@H]3c4ccc(O)cc4CC[C@H]3[C@@H]1CCC2=O
inactive: Potency [1] | Potency [2] | Potency [3] | Potency [4] | Potency [5] | Potency [6] | Potency [9]

Cc1cc(CC(=O)O)n(C)c1C(=O)c1ccc(Cl)cc1
inactive: Potency [1] | Potency [2] | Potency [3] | Potency [4] | Potency [6] | Potency [7] | Potency [8] | Potency [9]

CN1[C@@H]2CC(OC(=O)[C@H](CO)c3ccccc3)C[C@H]1[C@@H]1O[C@@H]12 (some centres not stated)
inactive: Potency [1] | Potency [2] | Potency [3] | Potency [10] | Potency [5] | Potency [6] | Potency [7] | Potency [8]

N[C@H](C(=O)O)c1ccc(O)cc1
inactive: Potency [1] | Potency [2] | Potency [3] | Potency [4] | Potency [5] | Potency [6] | Potency [7] | Potency [8] | Potency [9]

NC(=O)NNc1ccccc1
inactive: Potency [1] | Potency [2] | Potency [3] | Potency [4] | Potency [10] | Potency [6] | Potency [8] | Potency [9]

Cc1ccc(C(C)C)cc2c(C)ccc1-2
inactive: Potency [1] | Potency [2] | Potency [3] | Potency [4] | Potency [5] | Potency [6] | Potency [7] | Potency [8] | Potency [9]

CC(O)CN(CCN(CC(C)O)CC(C)O)CC(C)O (configuration not stated)
inactive: Potency [1] | Potency [2] | Potency [3] | Potency [4] | Potency [5] | Potency [6] | Potency [7] | Potency [8]

Nc1ccc(S(=O)(=O)Nc2ccc(Cl)nn2)cc1
inactive: Potency [1] | Potency [2] | Potency [3] | Potency [4] | Potency [5] | Potency [6] | Potency [7] | Potency [8] | Potency [9]

COc1cc(C)c(Cc2cnc(N)nc2N)cc1OC
active: Potency [1] 11.9 µM
inactive: Potency [2] | Potency [3] | Potency [4] | Potency [5] | Potency [7] | Potency [8] | Potency [9]

Cn1c(=O)c2c(ncn2CC2OCCO2)n(C)c1=O
inactive: Potency [1] | Potency [2] | Potency [3] | Potency [4] | Potency [6] | Potency [7] | Potency [8] | Potency [9]

CN(C)CCCO[C@@H]1[C@H]2OC(C)(C)O[C@H]2O[C@@H]1C(O)CO (some centres not stated)
inactive: Potency [1] | Potency [2] | Potency [3] | Potency [4] | Potency [5] | Potency [6] | Potency [7] | Potency [8] | Potency [9]

C[C@H]1O[C@H](O[C@H]2[C@H](O)[C@@H](O)[C@@H](O[C@H]3[C@H](O)[C@@H](O)[C@H](O)O[C@@H]3CO)O[C@@H]2CO)[C@H](O)[C@@H](O)[C@@H]1N[C@H]1C=C(CO)[C@@H](O)[C@H](O)[C@H]1O
inactive: Potency [1] | Potency [2] | Potency [3] | Potency [4] | Potency [5] | Potency [6] | Potency [8]

OCC(O)CN1CCN(c2ccccc2)CC1 (configuration not stated)
inactive: Potency [1] | Potency [2] | Potency [3] | Potency [4] | Potency [5] | Potency [6] | Potency [7] | Potency [8] | Potency [9]

CCCCN(CCCC)CCCOC(=O)c1ccc(N)cc1
inactive: Potency [1] | Potency [2] | Potency [3] | Potency [4] | Potency [5] | Potency [6] | Potency [7] | Potency [8] | Potency [9]

Oc1cccc(O)c1
inactive: Potency [1] | Potency [2] | Potency [3] | Potency [4] | Potency [5] | Potency [6] | Potency [7] | Potency [8] | Potency [9]

CCOC(=O)[C@H](CCc1ccccc1)N[C@@H](C)C(=O)N1C(=O)N(C)C[C@H]1C(=O)O
inactive: Potency [1] | Potency [2] | Potency [3] | Potency [4] | Potency [5] | Potency [6] | Potency [7] | Potency [8] | Potency [9]

CC(CN1c2ccccc2Sc2ccccc21)N(C)C (configuration not stated)
inactive: Potency [1] | Potency [2] | Potency [3] | Potency [4] | Potency [6] | Potency [7]

CC(=O)NC(Cc1ccccc1)C(=O)O (configuration not stated)
inactive: Potency [1] | Potency [2] | Potency [3] | Potency [4] | Potency [5] | Potency [6] | Potency [7] | Potency [8] | Potency [9]

CNC(=O)Oc1ccc2c(c1)[C@]1(C)CCN(C)[C@@H]1N2C
inactive: Potency [1] | Potency [2] | Potency [3] | Potency [10] | Potency [5] | Potency [6] | Potency [7] | Potency [8]

CCN(CC)C(C)CN1c2ccccc2Sc2ccccc21 (configuration not stated)
inactive: Potency [1] | Potency [2] | Potency [3] | Potency [4] | Potency [6] | Potency [7] | Potency [8] | Potency [9]

CC(C)(C)NCC(O)COc1ccc(NC(=O)NC2CCCCC2)cc1 (configuration not stated)
inactive: Potency [1] | Potency [2] | Potency [3] | Potency [4] | Potency [5] | Potency [6] | Potency [7] | Potency [8] | Potency [9]

C[C@](N)(Cc1ccc(O)cc1)C(=O)O
active: Potency [1] 0.001 µM
inactive: activity change, negative = cytotoxic [2] 0.899% [at 6.03 µM] | activity change, negative = cytotoxic [3] 16.2% [at 4.84 µM] | activity change, negative = cytotoxic [4] 7.56% [at 4.84 µM] | activity change, negative = cytotoxic [5] -0.998% [at 6 µM] | activity change, negative = cytotoxic [7] -5.33% [at 4.84 µM] | activity change, negative = cytotoxic [8] 0.753% [at 6.03 µM] | activity change, negative = cytotoxic [9] 14.1% [at 4.84 µM]

CCC(=O)Nc1ccc(O)cc1
inactive: Potency [1] | Potency [2] | Potency [3] | Potency [10] | Potency [6] | Potency [7] | Potency [8]

CC1CC(OC(=O)C(O)c2ccccc2)CC(C)(C)N1C (configuration not stated)
inactive: Potency [1] | Potency [2] | Potency [3] | Potency [10] | Potency [5] | Potency [6] | Potency [7] | Potency [8] | Potency [9]

From PubChem BioAssay (NCATS)
